uPA generation = cell surface uPA generation inhibition; Potency, µM (top dose mostly 38.3 µM), for inactives: at the top dose activity change, negative = inhibition, hits mostly inhibitors; AID 540303; cell surface uPA generation assay, qHTS; 330,000 compounds, 0.31% hits; active = well fitted inhibition curve with a large enough effect; inconclusive = small, poorly fitted or top-dose-only effect; inactive = no such curve, though single readings can be large or run the other way; tested in mouse RAW 264.7 cells; also: potency is read from the fitted curve at half-maximal effect; % is scaled to controls: 0 for no effect and ±100 for the full control effect; nearly all actives have a fitted effect of over 55% in size
ClpP mod = qHTS Assay for Activators of ClpP. ATP-dependent Clp protease proteolytic subunit (Bacillus subtilis (strain 168)), P80244. purified B. subtilis ClpP, FRET peptide cleavage, 20 min. Potency, µM (highest dose often 57.5 µM), without a hit: at the top dose activity change, negative = active. 340,000 compounds, 1.9% hits; active = well fitted falling curve with a large enough effect; inconclusive = small, poorly fitted or top-dose-only effect; inactive = no such curve, though single readings can be large or run the other way; also: potency is read from the fitted curve at half-maximal effect; the source files actives as falling curves though it sought activators and does not explain the sign; nearly all actives have a fitted effect of over 65% in size
Target sequence (P80244 whole entry, looked up): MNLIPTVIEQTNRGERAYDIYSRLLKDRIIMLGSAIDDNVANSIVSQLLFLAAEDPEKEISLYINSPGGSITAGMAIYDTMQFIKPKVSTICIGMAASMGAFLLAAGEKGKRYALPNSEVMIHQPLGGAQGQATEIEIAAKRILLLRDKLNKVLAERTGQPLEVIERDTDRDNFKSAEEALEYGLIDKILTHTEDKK
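ClpP 10 microg/mL final, pH 8 Tris/KCl buffer with BSA, glycerol, Tween-20; compound pinned in; FRET-FV substrate; RT 20 min; Ex320/Em430; ΔFRET vs ADEP 5.8 microM, DMSO, no enzyme.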
TCR activator = T cell receptor activation; primary human leukocytes, anti-CD3, IL-2 HTRF, 48 h; Potency, µM (doses to about 9.22 µM), for the others: at the top dose activation of IL-2 secretion, actives largely listed as activators; 330,000 tested, under 10 active; AID 504894; also: % of control where 0% means no effect
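48 hr co-incubation of compounds, a-CD3 beads and primary human leukocytes; IL-2 quantified homogeneously by HTRF with anti-IL-2 K and d2 conjugates.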
Sfp PPTase inh = Sfp phosphopantetheinyl transferase inhibition; Potency, µM, inactives show largest response in the series, negative = inhibition, most hits filed as inhibitors; AID 1490; 310,000 compounds, 3.5% hits; Q9F4F7; Biochemical Sfp PPTase activity, qHTS;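 also: the enzyme is Sfp with the accession as filed and its product quenches rhodamine fluorescence; potency is read from the fitted curve at half-maximal effect; 0% = enzyme reaction without inhibitor and -100% = no enzyme wells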
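Reaction rates are the 30-min fluorescence difference (ex 525, em 598 nm) in wells containing 15 nM Sfp, 5 uM rhodamine-CoA and 12.5 uM BHQ-2-YbbR at pH 7.6 with 10 mM MgCl2.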
An asterisk follows results filed as active; ? = inconclusive; . = no result given; [ ] = another dose, or the depositor's remark. In the library only some 4.2% were active in any assay of this set; here they are far more common. Unless noted, calls follow the shape of the dose curve; as a rule, active = well fitted curve in the direction sought with a large enough effect; inconclusive = small, poorly fitted or top-dose-only effect, or another doubt; inactive = no such curve, though single readings can be large; an effect the other way counts as inactive or inconclusive.

SMILES | uPA generation | ClpP mod | TCR activator | Sfp PPTase inh
Cc1ccc2cc(C(c3nnnn3C3CCCC3)N(Cc3ccccc3)Cc3ccco3)c(=O)[nH]c2c1 (stereo not drawn) | -1% | 22µM* | . | ?
COc1cccc(/C=C/c2nccc3ccccc23)c1OC | . | -18% | . | .
CCc1cccc(C)c1NC(=O)COC(=O)CNS(=O)(=O)/C=C/c1ccccc1 | 4% | 1% | 0%[46.1 µM] | -7%
CCC(C)NC(=O)c1c(N)n(/N=C/c2ccccn2)c2nc3ccccc3nc12 (stereo not drawn) | . | -12% | 9% | 10µM*
COc1cc(/C=C2\C(=O)ON=C2c2ccccc2)cc(Cl)c1O | 5% | . | 3% | -31%
Cc1cccc(/C=N/n2c(-c3cc(-c4ccccc4)n[nH]3)n[nH]c2=S)c1 | -2% | 25µM* | -3%[46.1 µM] | ?
Cc1ccc(C2NC(=O)c3c(sc(C)c3C)N2)c(O)c1 (stereo not drawn) | 1% | ? | -3% | 50µM*
O=c1cc(-c2ccccc2)n2c(SCc3ccc([N+](=O)[O-])cc3)nnc2[nH]1 | . | -1% | . | .
CCOC(=O)C1=C(C)Nc2ccccc2S1 | -1% | . | -1% | 50µM*
CCC(C)NCCOCCOc1ccc(Cl)c2ccccc12 (stereo not drawn) | -2% | -5% | 5% | 20µM*
CN(C)N=Nc1ccc(/C=C2\C=Cc3ccccc32)cc1 | . | 1% | . | .
O=C(c1ccccc1Cl)n1nc(-c2ccco2)nc1NCc1cccs1 | . | 1% | . | .
COc1cc([N+](=O)[O-])ccc1NC(=O)C1C2C=CC(C2)C1C(=O)O (stereo not drawn) | 0% | 2% | . | 32µM*
Cc1nc(NC(=O)CCc2ccccc2)sc1C | -5% | 1% | . | 40µM*
Cc1ccc(OCC(=O)c2ccc(Cl)s2)c([N+](=O)[O-])n1 | . | 1% | 5% | 20µM*
COc1cccc(CNC(=O)c2c(O)nc3ccccn3c2=O)c1 | . | -6% | . | .
C[n+]1ccnc2ccccc21 | . | -2% | . | .
CCc1cc(=O)oc2c3c(c(Cl)cc12)OCN(Cc1cccc(OC)c1)C3 | . | 4% | . | .
COc1ccc(NC2CCCN(C(=O)c3cccc(C)n3)C2)cc1OC (stereo not drawn) | ? | 0% | 5% | -1%
C/C(=C/c1oc2ccc(O)cc2c1[N+](=O)[O-])N(C)C | -3% | 1% | 6% | 71µM*
COc1ccccc1/C=C/C=N/NC(=O)c1cc(-c2ccco2)[nH]n1 | -3% | . | -1% | 13µM*
O=C(O)c1c(-c2ccccc2)oc2ccc(O)cc12 | -2% | 4% | -97% | 1%
Cn1c(SCC(=O)N2CCOCC2)ncc(C(=O)Nc2ccccc2)c1=O | . | -13% | . | .
CCn1cc(C(=O)O)c(=O)c2cc(OC)ccc21 | 5% | 32µM* | -1% | -1%
CC1=C(C(=O)OC2CCCC2)C(c2ccc(F)cc2F)CC(=O)N1 (stereo not drawn) | . | 1% | . | .
SMILES | uPA generation | ClpP mod | TCR activator | Sfp PPTase inh
COc1ccccc1-c1nnc(-c2ccc(N3CCOCC3)cc2)o1 | 1% | 18µM* | 0%[46.1 µM] | -3%
Cc1ccc(C2N=C(Nc3nc4ccccc4o3)NC3=C2C(=O)CC(C)(C)C3)cc1 (stereo not drawn) | . | 4% | . | .
FC(F)(F)c1ccc(-c2nc(=S)[nH][nH]2)cc1 | 0% | . | -2% | 56µM*
NS(=O)(=O)c1ccc(NC(=S)Nc2ccc(S(=O)(=O)N3CCCC3)cc2)cc1 | -1% | . | -2% | 50µM*
S=C(NCCc1ccccc1)N1CCN(Cc2ccccc2)CC1 | -6% | 0% | -1%[46.1 µM] | ?
O=C(NCc1ccc(F)cc1F)[C@@H]1CCCN1C(=O)[C@@H]1CCCN1C(=O)c1ccc(Cl)cc1 | . | -3% | . | .
O=C(O)c1ccc(-c2sc(Nc3ccccc3)n[n+]2-c2ccccc2)cc1 | 16% | -5% | -3% | 50µM*
O=C(NNc1ccccc1)c1sc2ccccc2c1Cl | . | -2% | . | .
Cc1cc(C)c(NC(=O)c2cc(CN3CCOCC3)on2)c(C)c1 | . | -1% | . | .
CCOC(=O)c1ccc(N=c2ssnc2Cl)cc1 | 1% | . | -5% | -103%
C=C(C)C(=O)N1CC2(CC(c3cccc(NC(=O)/C=C\C=C/C)c3)=NO2)C[C@H]1C(N)=O (stereo partly drawn) | 10% | 1% | 0% | 20µM*
COC(=O)c1ccc(-n2nnc(-c3nsc(NC(=O)c4ccc(Cl)cc4)n3)c2C)cc1 | . | -3% | . | .
COC(=O)N/N=C/c1ccc(-c2cccc(Cl)c2)o1 | -13% | 0% | 2%[46.1 µM] | -24%
CC(=O)N(c1ccc2oc(=O)sc2c1)S(=O)(=O)c1ccccc1 | 0% | -1% | 3% | 8.9µM*
Cc1cc(Cl)ccc1NC(=S)N(CCCN1CCOCC1)Cc1cccs1 | 2% | -2% | -3% | 45µM*
Cc1cccn2c(=O)c3cc(C(=O)NCCN4CCOCC4)c(=N)n(CCCN4CCOCC4)c3nc12 | -1% | . | 0% | 21%
O=C(OCC(=O)N1CCCc2ccccc21)c1cncc(Br)c1 | -21% | -1% | 1%[46.1 µM] | 71µM*
COc1ccc(Oc2coc3cc(O)ccc3c2=O)cc1 | 9% | -29% | 0% | 24%
COc1ccc(CNc2ccc(C(=O)O)cc2)cc1 | -6% | -1% | 2% | 6%
CCN(C(=O)C(C)OC(=O)C1C(C(=O)OC)=C(C)NC(C)=C1C(=O)OC)c1ccccc1 (stereo not drawn) | 4% | -17% | -6% | 2%
CCC(=O)N(Cc1ccco1)c1nc(C(=O)Nc2ccc(Cl)cc2)c(C)s1 | -3% | -22% | -5%[46.1 µM] | 20µM*
O=C(O)c1cccc(NC(=S)NC(=O)c2ccc(-c3ccc(Cl)cc3)o2)c1 | 4% | . | 3% | ?
CCOc1ccc(-n2c(C)nc3cc(C(=O)NC4CCCC4)ccc32)cc1 | . | -4% | . | .
Cc1ccc(NC(=O)c2ccc(Cl)c(N3C(=O)C=CC3=O)c2)cc1 | -4% | -3% | 7% | 2.8µM*
Cc1ccc2c(c1)[nH]c1c(=O)n(CCCN3CCOCC3)cnc12 | -1% | 28µM* | 5% | 0%
SMILES | uPA generation | ClpP mod | TCR activator | Sfp PPTase inh
CCOC(=O)c1c(NC(=O)c2cc(-c3cccc(OC)c3)on2)sc2c1CCCC2 | . | -2% | . | .
Oc1ccc(Cl)c(CN2CCN(c3ncc(Cc4ccccc4)cn3)CC2)c1 | . | -8% | . | .
COc1ccccc1C(=O)NC(=O)CSc1nc(C)cs1 | 3% | 28µM* | -7% | .
O=C1/C(=C\c2cccc(O)c2O)SC(=S)N1Cc1ccccc1 | -10% | . | 6% | 40µM*
CC(=O)N1CCC(C(=O)NCCOc2ccc(C)cc2)CC1 | 1% | . | 0% | 15%
Cc1cccc(-n2cc(-c3ccccc3)[nH]c2=S)c1 | 0% | . | 7% | -19%
O=C(Nc1ccccc1F)N(CCCN1CCOCC1)Cc1cc2cc3c(cc2[nH]c1=O)OCCO3 | -7% | 20µM* | 14% | 18%
COc1ccc(N2CCc3c(C)nc4c(OC)cccc4c32)cc1 | -18% | -4% | 3% | 6%

Assay outcomes: PubChem BioAssay, National Center for Advancing Translational Sciences (NCATS)
